Test results as given in PubChem BioAssay AID1619 (SRMLSC, 2009).
The whole screen tested about 220,000 compounds, of which about 830 (0.38%) were called active.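 How the source made its calls: active means compound inhibiting the enzyme by more than half at any dose during confirmatory dose-response retesting; inconclusive means strong single-dose inhibitors picked by rank but not retested; inactive means the rest.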 A selection follows. Potency and affinity values are given separately.

target: Leucine aminopeptidase (Plasmodium falciparum (isolate 3D7)) (UniProt Q8IL11); experiment: P. falciparum M17LAP inhibitors, primary screen, biochemical, fluorogenic H-Leu-NHMec substrate, 1536-well (AID 1619); details: recombinant M17LAP, H-Leu-NHMec fluorogenic kinetic assay; at 30 µM; active compounds read high;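 further: plate controls were full reaction with DMSO carrier for no effect and no enzyme background for full effect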
Sequence (Q8IL11 whole entry, looked up): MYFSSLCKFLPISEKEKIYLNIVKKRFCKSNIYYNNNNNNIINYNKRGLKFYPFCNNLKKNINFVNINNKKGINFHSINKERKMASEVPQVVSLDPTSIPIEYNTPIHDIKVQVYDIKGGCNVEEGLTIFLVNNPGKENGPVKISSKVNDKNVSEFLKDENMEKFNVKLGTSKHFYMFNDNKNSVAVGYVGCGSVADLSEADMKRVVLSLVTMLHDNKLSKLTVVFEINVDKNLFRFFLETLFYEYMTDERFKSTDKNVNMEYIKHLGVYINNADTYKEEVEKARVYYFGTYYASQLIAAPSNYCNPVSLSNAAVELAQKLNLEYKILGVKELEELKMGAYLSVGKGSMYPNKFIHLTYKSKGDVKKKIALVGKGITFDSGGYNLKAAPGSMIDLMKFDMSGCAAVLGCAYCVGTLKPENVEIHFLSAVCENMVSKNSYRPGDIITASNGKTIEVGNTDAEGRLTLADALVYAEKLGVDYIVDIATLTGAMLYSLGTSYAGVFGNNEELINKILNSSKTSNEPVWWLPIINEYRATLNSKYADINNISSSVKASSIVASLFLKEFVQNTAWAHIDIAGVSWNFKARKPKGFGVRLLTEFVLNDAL

inhibition, inactive:
CCOC(=O)C[N+](C)(C)CCOC1CC2CCC1(C)C2(C)C (stereo not drawn) 3.08%
O=C(c1cnn2c(C(F)(F)F)cc(-c3ccc4c(c3)OCO4)nc12)N1CCCCC1 6.7%
O=C(NCCC1=CCCCC1)C1CCN(C(=O)Cc2ccccc2)CC1 6.09%
O=C(CSc1n[nH]c(-c2cccs2)n1)N1CCCc2ccccc21 1.29%
Fc1ccc(CNc2nc3ccccc3n3cnnc23)cc1 -2.38%
CCOC(=O)C1CN(S(=O)(=O)c2ccccc2)CCN1S(=O)(=O)c1ccccc1 (stereo not drawn) -13.2%
CCCCCn1c(CNC(=O)COC)nc2ccccc21 -1.06%
CN(CC(=O)Nc1ccc(N2CCOCC2)cc1)CC(=O)Nc1cccc(C#N)c1 17.1%
CC(C)Oc1ccc(C(CC(=O)O)NC(=O)C2CCCCC2)cc1 (stereo not drawn) 4.14%
Cc1nc(SCC(=O)c2ccc(F)cc2)n[nH]1 19.2%
CC(C)(C)c1ccc(C(=O)CSc2nc3ccccc3c(=O)[nH]2)cc1 9.78%
CC(C)(C)c1ccc(C(=O)CSc2n[nH]c(=O)[nH]c2=O)cc1 -4.96%
CC(C)Oc1ccc(C(CC(=O)O)NC(=O)C(Sc2ccccc2)c2ccccc2)cc1 (stereo not drawn) 19.5%
Cc1ccc(C(=O)CSc2n[nH]c(C)n2)cc1 46.4%
O=C(CCC(=O)Nc1ccccc1)NNC(=O)c1ccccc1Cl -1.79%
CCCN1Cc2cccc(C(=O)Nc3ccc(C)cc3)c2C1=O -1.02%
COCCNC(=S)N1CCC(Cc2ccccc2)CC1 1.83%
CC(=O)Nc1ccc(Sc2ccccc2C(=O)O)cc1 6.89%
CCOC(=O)C1CCCN(C(=O)c2cc(Nc3ccc(OC)cc3OC)nc3ccccc23)C1 (stereo not drawn) -1.02%
O=C(NCCc1ccc(S(=O)(=O)N2CCCC2)cc1)c1cccs1 22.4%
O=C(CSc1nnc(CNC(=O)c2ccco2)o1)Nc1ccccc1 21.5%
COc1ccc2nc(N3CCCCC3)c(/C=C3\SC(=S)NC3=O)cc2c1 15.3%
O=C1NC(=S)S/C1=C\c1cc2ccccc2nc1N1CCCCC1 8.4%
O=C(CSCc1ccccc1Br)N/N=C/c1ccc(OCC(=O)N2CCCCC2)cc1 9.49%
O=C1NC2(CCCCC2)C(=O)N1/N=C/c1ccccc1Br -1.17%
CCCc1nc2ccccc2c(=O)n1/N=C/c1ccccc1O -13.5%
CCCc1nc2ccccc2c(=O)n1/N=C/c1ccc(O)cc1 -6.52%
Cc1ccc(-c2cccc(NC(=O)C3C(C(=O)O)[C@@H]4C=C[C@H]3C4)c2)o1 (stereo partly drawn) 22.7%
Cc1ccc(-c2ccc(NC(=O)C3C4C=CC(C4)C3C(=O)O)cc2)o1 (stereo not drawn) 51.5%
CCOC(=O)C/C(C)=N/NC(=O)C1CC1(c1ccccc1)c1ccccc1 (stereo not drawn) -7.82%
Cc1cc(NC(=O)c2ccc(NC(=O)C3CC3)cc2)no1 -1.13%
COc1ccc(Br)cc1CN(C)C(C)C(=O)Nc1cccc(C(C)=O)c1 (stereo not drawn) -4.69%
Cc1ccc(NC(=O)Cn2cc3c(n2)CCC(C)C3)cc1 (stereo not drawn) -7.43%
CC1CCc2nn(CC(=O)Nc3ccc(F)cc3F)cc2C1 (stereo not drawn) 6.54%
CC1CCN(S(=O)(=O)c2ccc3ncn(CC(=O)N(C)Cc4ccccc4)c(=O)c3c2)CC1 3.66%
COc1ccc(N2C(=O)CCC(C(=O)N3CCCCCC3)C2c2ccc(OC)c(OC)c2)cc1 (stereo not drawn) -1.54%
CCCCC(CC)C(=O)NCC(C)NC(=O)C(CC)CCCC (stereo not drawn) 2.99%
CCOc1ccc(C(=O)NCC(=O)OCC(=O)Nc2ccccc2OCC)cc1 0.01%
CC(OC(=O)Cc1coc2ccc3ccccc3c12)C(=O)Nc1ncc(Cl)cc1Cl (stereo not drawn) 5.82%
Cn1c(=O)[nH]c(=O)c2c1nc(NC1CCCCC1)n2CC(=O)NC1CCCCC1 10.2%
COc1ccc(C)cc1NC(=O)CC1COc2ccccc2O1 (stereo not drawn) 4.49%
COc1ccc(NC(=O)CCC2COc3ccccc3O2)c(OC)c1 (stereo not drawn) 11.9%
COc1cc(OC)c(OC)cc1NC(=O)CC1COc2ccccc2O1 (stereo not drawn) -17.5%
COc1cccc(NC(=O)CC2COc3ccccc3O2)c1 (stereo not drawn) 7.49%
FC(F)(F)c1ccccc1NC(=S)N1CCN(c2ccccn2)CC1 1.6%
Oc1cc(Cc2ccccc2)cnc1CN1CCOCC1 -3.17%
CCCCCOP(=O)(c1ccccc1)c1ccccc1 -7.38%
CCc1ccc(-n2c(SCC(=O)N3Cc4ccccc4CC3C(=O)O)nnc2-c2ccncc2)cc1 (stereo not drawn) -6.38%
CC(c1ccon1)N(C)Cc1c(C(=O)N(C)Cc2ccccc2)nc2ccccn12 (stereo not drawn) 11.8%
Cc1cc(C(=O)CSc2cccc[n+]2[O-])c(C)n1-c1ccc(Br)cc1 1.39%
CCN1c2ccccc2-c2nc3ccccc3n2C1c1cccnc1 (stereo not drawn) -45%
O=C(COC(=O)CCC(=O)c1ccc(Cl)cc1)NC1CC1 10.9%
O=C(c1ccccc1Cl)N1CCn2c1nc1ccccc12 24.5%
CCOCCCn1c(SCC(=O)Nc2cc(C(C)(C)C)nn2-c2ccccc2)nc2ccccc2c1=O -8.18%
O=C1/C(=C/c2ccc([N+](=O)[O-])cc2)C=C(c2ccccc2)N1c1ccccc1 1.75%
O=C(O)c1cccc(N2C(=O)/C(=C/c3ccc([N+](=O)[O-])cc3)C=C2c2ccccc2)c1 31.6%
CCOC(=O)CC(=O)CSc1nc(C)cc(C)c1C#N -4.47%
COc1cc(NC(=O)c2cccc(C)c2)c(OC)cc1NC(=O)CN1CCOCC1 14.9%
O=C(O)COc1ccccc1/C=C1\SC(=Nc2ccc(F)cc2)N(c2ccc(F)cc2)C1=O 2.19%
O=C(O)COc1ccccc1/C=C1\SC(=S)N(c2cccnc2)C1=O 10.2%
CN1C(=O)S/C(=C\c2ccccc2OCc2ccc(C(=O)O)cc2)C1=O 5.62%
Cc1ccccc1/C=C1\SC(=S)N(/N=C/c2cc([N+](=O)[O-])ccc2O)C1=O 15.5%
Cc1cccc(C2c3[nH]c4ccccc4c3CCN2C(=O)c2cn(C)c3ccccc3c2=O)n1 (stereo not drawn) 8.5%
COCCCNC(=S)N/N=C/c1ccccc1O 19.4%
CNCC(=O)Nc1ccc(Cl)c(C(F)(F)F)c1 -1.94%
O=C(O)CCCC(=O)Nc1cccc(C(F)(F)F)c1 24.8%
O=C(CSC1=NCCN1)Nc1cccc(C(F)(F)F)c1 -6.47%
CCc1ccc(NC(=O)CSc2nnc(CC)c(CC)n2)cc1 29.2%
CCc1nnc(SCC(=O)Nc2ccccc2)nc1CC 21.8%
Cc1cc(C)nc(SCc2nnc(SCC(=O)Nc3ccc(Cl)c(C(F)(F)F)c3)o2)n1 10.2%
Cc1cc(C)nc(/N=C(\NC(=O)C(C)(C)C)Nc2ccc(F)cc2)n1 12.7%
CN(C)CCNC(=S)Nc1ccc(-c2nc3ccccc3[nH]2)cc1 18.8%
COc1ccc(-c2csc3nc(C)nc(N4CCN(c5ccc(C(C)=O)cc5)CC4)c23)cc1OC -3.5%
COCCSc1ccccc1C(=O)N1CCCC(C)C1 (stereo not drawn) -3.2%
CC(C)(C)C(=O)Nc1cccc(-c2ncon2)c1 1.81%
NS(=O)(=O)c1ccc(NC(=O)Cn2ncc3c2-c2ccccc2OC3)cc1 -1.22%
COc1cccc(CNC(=O)Cc2c(C(=O)O)[nH]c3ccccc23)c1 8.02%
COc1ccc(OC)c(CNC(=O)Cc2c(C(=O)O)[nH]c3ccccc23)c1 28.4%
Cc1ccc(NC(=O)C(=O)NCC2CCCO2)cc1C (stereo not drawn) -1.64%
COCc1nnc(NS(=O)(=O)c2ccc(C)cc2)s1 4.91%
COc1ccc(S(=O)(=O)Nc2nncs2)cc1 54.3%
COCc1cc(C)nc(SCC(=O)Nc2ccccc2C)c1C#N -1.72%
Cc1cc(C)c(C#N)c(SCC(=O)Nc2ccccc2C(N)=O)n1 -14.1%
Cc1ccccc1NC(=O)CSc1nc(N)c(C#N)cc1C#N -1.94%
Cc1nc(SCC(=O)Nc2ccc(F)cc2)c(C#N)c(C)c1CC(=O)c1ccc(Br)cc1 -7.6%
Cc1cc(C)c(C#N)c(SCC(=O)Nc2ccc3c(c2)OCO3)n1 2.63%
Cc1ccc(C)c(NC(=O)CSc2nc(C)cc(C)c2C#N)c1 11.2%
Cc1cc(C)c(C#N)c(SCC(=O)Nc2ccccc2C)n1 -11.6%
COc1ccc(-c2cc(C(F)(F)F)c(C#N)c(SCC(=O)Nc3ccccc3C#N)n2)cc1 -5.46%
O=C(NCCc1c[nH]c2ccccc12)/C(=C/c1cccnc1)NC(=O)c1cccs1 7.81%
Cc1ccc(NC(=O)CCCN2C(=S)NC(C)(C)CC2C)cc1 (stereo not drawn) 4.19%
CCCN(c1nc(C)cc(OC)n1)S(=O)(=O)c1ccccc1 -8.31%
N#CC1=C(N)Oc2n[nH]c(-c3ccncc3)c2C1c1ccsc1 (stereo not drawn) 27.9%
N#CC1=C(N)Oc2n[nH]c(-c3cccs3)c2C1c1cccnc1 (stereo not drawn) 24.1%
CCOc1ccc(-c2[nH]nc3c2C(c2cccnc2)C(C#N)=C(N)O3)cc1 (stereo not drawn) 24.6%
Cc1cc(-c2[nH]nc3c2C(c2ccsc2)C(C#N)=C(N)O3)c(C)s1 (stereo not drawn) 45.6%
Cc1cc(-c2[nH]nc3c2C(c2ccc(Cl)cc2)C(C#N)=C(N)O3)c(C)s1 (stereo not drawn) 23.3%
COc1ccc(-c2[nH]nc3c2C(c2ccsc2)C(C#N)=C(N)O3)cc1 (stereo not drawn) 72.1%
